Source: PubChem BioAssay
Unmarked numbers belong to inactive results. The rule behind the calls is not given here.

target: Pantothenate synthetase (Mycobacterium tuberculosis (strain ATCC 25618 / H37Rv)) (UniProt P9WIL5); assay: Recombinant Mtb pantothenate synthetase (PanC) inhibitors, coupled enzyme, confirmatory (AID 375); conditions: coupled enzyme assay; at 10 µM, stronger effect = higher value;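 note: 0% = full reaction with vehicle and 100% = no enzyme background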
Sequence (P9WIL5 whole entry, looked up): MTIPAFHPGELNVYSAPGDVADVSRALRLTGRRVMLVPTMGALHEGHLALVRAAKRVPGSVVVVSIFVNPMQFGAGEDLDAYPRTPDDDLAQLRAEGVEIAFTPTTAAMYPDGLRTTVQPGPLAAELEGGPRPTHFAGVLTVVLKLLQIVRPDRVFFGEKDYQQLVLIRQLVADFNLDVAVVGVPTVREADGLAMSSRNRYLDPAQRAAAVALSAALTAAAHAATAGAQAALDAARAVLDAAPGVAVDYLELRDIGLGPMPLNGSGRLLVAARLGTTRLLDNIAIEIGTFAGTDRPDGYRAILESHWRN

SMILES	inhibition
CCOc1ccc(NC(=O)CSc2nnnn2CC(=O)O)cc1	0%
Cn1c(=O)c(=O)n(C)c2cc(S(=O)(=O)Nc3ccc4c(c3)OCCO4)ccc21	6%
CC(C)c1nnc(NC(=O)c2cnccn2)s1	0%
COCCOC(=O)C1=C(C)N=c2s/c(=C\c3cccs3)c(=O)n2C1c1cccs1 (stereo not given)	1%
CCC(=O)N1CCc2cc(S(=O)(=O)CCC(=O)Nc3nc(C)cs3)ccc21	5%
CCOC(=O)N1CCN(C(=O)c2n[nH]c(=O)c3ccccc23)CC1	2%
Cn1c(=O)oc2cc(S(=O)(=O)NCCC(=O)N3CCc4ccccc4C3)ccc21	0%
Cc1ccc(C(=O)CCC2CCCC2=O)cc1 (stereo not given)	0%
CCOc1cc(C(=O)N(C)c2ccccc2)cc(OCC)c1OCC	1%
CCCCN(CCCC)CCCOC(=O)c1ccc(N)cc1	0%
CCCS(=O)(=O)Nc1c(C(=O)O)[nH]c2ccccc12	0%
O=C(CCC(=O)OCC(=O)c1ccccc1)NC1CCCCC1	2%
COC(=O)c1c(NC(=O)c2ccc(S(=O)(=O)N3CCOCC3)cc2)sc2c1CCN(C)C2	0%
CCCNC(=O)NC1C(NC(=O)NCCC)N(C)C(=O)N1C (stereo not given)	5%
CC(C)(C)NC(=O)C(c1ccco1)N(C(=O)Cn1nnc(-c2ccc(F)cc2)n1)c1ccccc1F (stereo not given)	5%
Cc1ccc(C)c2[nH]c(=O)c(CN(CCN3CCCC3)C(=O)Nc3cccc(Cl)c3)cc12	0%
CCN(CC)c1ccc2c(C)c(-c3ccc(N)cc3)c(=O)oc2c1	10%
O=C(NCc1ccc(F)cc1)c1cc2ccccn2n1	1%
O=C(CCSc1nc(-c2ccco2)cc(C(F)(F)F)n1)NCCc1ccccc1	1%
Cn1c(=O)cc(OCC(=O)NCCCN2CCN(c3cccc(Cl)c3)CC2)c2ccccc21	0%

SMILES	inhibition
Cc1noc(C)c1C(=O)Nc1ccc(Cl)cc1C(F)(F)F	4%
CC(=O)Nc1ccc(NC(=O)Cn2cc3c(n2)CCC(C)C3)cc1 (stereo not given)	3%
O=C(Nc1ccccc1-c1ccccc1)NC1CCN(C(=O)N2CCOCC2)CC1	0%
Cc1ccc(-c2nn[nH]n2)cc1	0%
CCNc1nc(N2CCOCC2)nc(N(c2ccccc2)c2ccccc2)n1	0%
O=C(NC1CCCCCC1)C1CCCN(S(=O)(=O)c2cccs2)C1 (stereo not given)	0%
CCCCCCNS(=O)(=O)c1ccc(Cl)s1	2%
CCOC(=O)C1CCN(C(C)=C2C(=O)c3ccccc3C2=O)CC1	2%
CC(C)Cn1c(CN2CCCCC2C)nc2c1c(=O)n(C)c(=O)n2C (stereo not given)	0%
CCCc1cc(Nc2cccc(OC)c2)n2ncnc2n1	0%
COc1ccc(-c2cc(N3CCCC3)n3ncnc3n2)cc1	9%
CCOc1ccc(-c2nc(C#N)c(N3CCCCCC3)o2)cc1	4%
O=C(NCc1ccccc1)C1CCCN(S(=O)(=O)c2cccnc2)C1 (stereo not given)	0%
Cc1cccc(C(OC(=O)c2ccco2)C(=O)NCc2ccccc2)n1 (stereo not given)	4%
COc1ccc(NCc2nnc(SCC(=O)Nc3cc(C)cc(C)c3)o2)cc1	0%
CCn1c(SCC(=O)Nc2cc(C)on2)nc2sc3c(c2c1=O)CCCC3	0%
c1ccc(-c2nn3nnnc3c3ccccc23)cc1	4%
COc1cc(C)c(N)cc1C(C)C	2%
CC1(c2ccc(Cl)cc2)NC(=O)N(CC(=O)NC(=O)NCc2ccco2)C1=O (stereo not given)	1%
CC(C)n1c(NCc2c[nH]c3ccccc23)nc2ccccc21	0%
